Target: FXR LBD (GAL4 fusion) (UniProt Q96RI1)
Experiment: luciferase reporter transactivation, fold of solvent control; higher = stronger receptor activation
Details: HEK293T, exposure time: 24 h
Protocol: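 HEK293T cells were transiently transfected with a GAL4-DBD fused to the ligand-binding domain of a human nuclear receptor (PPARα, PPARγ, PPARδ, FXR, LXRα, PXR, RARα or CAR), the GAL4-(UAS)5-TK firefly luciferase reporter and a Renilla luciferase normalisation plasmid. Cells were exposed to compound for 24 h in 0.5% DMSO. Firefly/Renilla luciferase was expressed as fold of the solvent control (=1). Values are the mean of 2-3 biological replicates; receptor agonists were used as positive controls.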

FXR LBD (GAL4 fusion), sequence (Q96RI1 whole entry, looked up, the tested form may be a part): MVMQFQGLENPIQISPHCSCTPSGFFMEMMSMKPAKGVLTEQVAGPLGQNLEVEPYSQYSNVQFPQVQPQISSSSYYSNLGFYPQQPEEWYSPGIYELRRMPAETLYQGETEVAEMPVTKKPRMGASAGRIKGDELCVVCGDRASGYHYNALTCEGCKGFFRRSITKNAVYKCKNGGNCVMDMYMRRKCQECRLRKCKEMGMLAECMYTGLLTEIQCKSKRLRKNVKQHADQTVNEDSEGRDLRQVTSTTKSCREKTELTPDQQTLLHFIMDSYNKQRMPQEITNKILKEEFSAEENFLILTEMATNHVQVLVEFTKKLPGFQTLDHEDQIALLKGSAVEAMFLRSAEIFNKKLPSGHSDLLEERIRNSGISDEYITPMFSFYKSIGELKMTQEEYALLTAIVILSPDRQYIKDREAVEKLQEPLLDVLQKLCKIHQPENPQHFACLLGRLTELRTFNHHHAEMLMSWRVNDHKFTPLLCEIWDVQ

O=S(=O)(O)CCC(F)(F)C(F)(F)C(F)(F)C(F)(F)C(F)(F)C(F)(F)C(F)(F)C(F)(F)F [8:2 fluorotelomer sulfonic acid] was tested, and the luciferase reporter transactivation (concentration: 1 µM) was 0.842, the luciferase reporter transactivation (concentration: 5 µM) was 1.12 and the luciferase reporter transactivation (concentration: 10 µM) was 1.16. For the same compound, the luciferase reporter transactivation (concentration: 25 µM) was 1.21, the luciferase reporter transactivation (concentration: 50 µM) was 1.53 and the luciferase reporter transactivation (concentration: 100 µM) was 4.17. For the same compound, the luciferase reporter transactivation (concentration: 250 µM) was 3.41 and the luciferase reporter transactivation (concentration: 500 µM) was 2.14.
O=S(=O)(O)CCC(F)(F)C(F)(F)C(F)(F)C(F)(F)C(F)(F)C(F)(F)F [6:2 fluorotelomer sulfonic acid] was tested, and the luciferase reporter transactivation (concentration: 1 µM) was 1.09, the luciferase reporter transactivation (concentration: 5 µM) was 0.835 and the luciferase reporter transactivation (concentration: 10 µM) was 1.32. For the same compound, the luciferase reporter transactivation (concentration: 25 µM) was 1.37, the luciferase reporter transactivation (concentration: 50 µM) was 1.75 and the luciferase reporter transactivation (concentration: 100 µM) was 2.38.
Compound O=C(O)C(F)(F)C(F)(F)C(F)(F)C(F)(F)F [perfluoropentanoic acid] has a luciferase reporter transactivation (concentration: 1 µM) of 0.969, a luciferase reporter transactivation (concentration: 5 µM) of 1.05 and a luciferase reporter transactivation (concentration: 10 µM) of 1.05. It also gave a luciferase reporter transactivation (concentration: 25 µM) of 1.12, a luciferase reporter transactivation (concentration: 50 µM) of 1.18 and a luciferase reporter transactivation (concentration: 100 µM) of 1.11. The luciferase reporter transactivation (concentration: 250 µM) was 1.18 and the luciferase reporter transactivation (concentration: 500 µM) was 2.08.
OCCC(F)(F)C(F)(F)C(F)(F)C(F)(F)C(F)(F)C(F)(F)F [6:2 fluorotelomer alcohol] gave a luciferase reporter transactivation (concentration: 1 µM) of 0.815, a luciferase reporter transactivation (concentration: 5 µM) of 0.885 and a luciferase reporter transactivation (concentration: 10 µM) of 0.96. It also gave a luciferase reporter transactivation (concentration: 25 µM) of 0.834, a luciferase reporter transactivation (concentration: 50 µM) of 0.847 and a luciferase reporter transactivation (concentration: 100 µM) of 0.833. The luciferase reporter transactivation (concentration: 250 µM) was 0.628 and the luciferase reporter transactivation (concentration: 500 µM) was 0.416.
For CC(C)c1onc(-c2c(Cl)cccc2Cl)c1COc1ccc(/C=C/c2cccc(C(=O)O)c2)c(Cl)c1, the luciferase reporter transactivation (concentration: 10 µM) was 50.2.

Reference: the supplement of paper PMC11402862
